VACV mCherry inh = qHTS for Stage-Specific Inhibitors of Vaccinia Orthopoxvirus: mCherry Reporter Primary qHTS; Potency, µM (top dose mostly 36.5 µM), inactives show at the top dose activity change, negative = inhibition, actives largely listed as inhibitors; 310,000 compounds, 0.63% hits; AID 720579, 2013; Vaccinia virus mCherry reporter infection, fluorescence; calls by dose curve; tested in A549 cells; further: nearly all actives have a fitted effect of over 35% in size
Sm TGR block = qHTS Assay for the Inhibitors of Schistosoma Mansoni Peroxiredoxins; purified TGR, DTNB reduction, TNB absorbance 405 nm; 360,000 compounds, 3% hits; Schistosoma mansoni thioredoxin glutathione reductase (TGR), Q962Y6; AID 485364, 2010; Potency, µM (series often up to 114 µM), for inactives: at the top dose activity change, negative = inhibition, actives largely listed as inhibitors; active means well fitted inhibition curve with a large enough effect; inconclusive means small, poorly fitted or top-dose-only effect; inactive means no such curve, though single readings can be large or run the other way; further: nearly all actives have a fitted effect of over 60% in size
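TGR 20 nM + NADPH 100 uM (dispensed conc.), cpd preinc 15 min RT; start with NADPH (500 uM addition) then DTNB (15 mM addition). Kinetic TNB absorbance, 405 nm filter. Four-parameter Hill fit across titration.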
LASV entry inh = qHTS for Inhibitors of binding or entry into cells for Lassa Virus; Potency, µM (titrated, usually from 37.9 µM), without a hit: at the highest dose activity change, negative = inhibition, actives largely listed as inhibitors; 300,000 compounds, 1.2% hits; AID 540256, 2011; Lassa virus pseudotype entry inhibition, cell reporter; calls by dose curve; tested in HEK293 cells; further: nearly all actives have a fitted effect of over 50% in size
Marburg entry inh = qHTS for inhibitors of binding or entry into cells for Marburg Virus; Marburg virus pseudotyped entry inhibition, cell reporter; Potency, µM (top dose mostly 37.8 µM), without a hit: at the highest dose activity change, negative = inhibition, most hits filed as inhibitors; 300,000 compounds, 1.8% hits; calls by dose curve; tested in HEK293 cells
FMDV inh = High Throughput Screening for Foot and Mouth Disease Virus Antivirals. FMDV antiviral cell-based qHTS. Potency, µM (titrated, usually from 57.9 µM), without a hit: top-dose activity change, negative = inhibition, usual class: inhibitors. 410,000 compounds, 1.2% hits; calls by dose curve; tested in HEK293T cells; further: read-out not given here; nearly all actives have a fitted effect of over 45% in size
VACV Venus inh = qHTS for Stage-Specific Inhibitors of Vaccinia Orthopoxvirus: Venus Reporter Primary qHTS; Vaccinia virus Venus reporter expression, fluorescence; Potency, µM (doses to about 36.5 µM), for the others: at the top dose activity change, negative = inhibition, actives largely listed as inhibitors; 330,000 compounds, 0.46% hits; calls by dose curve; tested in A549 cells; further: nearly all actives have a fitted effect of over 30% in size
The depositor's hits bear a star; i = inactive; ? = inconclusive; . = not tested or not shown; ! = not confirmed by another sample; [ ] = remark or other dose. Hits are enriched below; roughly 5.4% of the tested compounds scored in any of these assays. On the % scale 0 is the no-effect control and ±100 the full control effect; potency means the concentration at half of the fitted maximal effect.

SMILES	VACV mCherry inh	Sm TGR block	LASV entry inh	Marburg entry inh	FMDV inh	VACV Venus inh
CC(=O)OC[C@H]1O[C@H](c2ccc(C(C)=O)cc2)C=C[C@H]1OC(C)=O	.	.	.	1.7%[14.2 µM]	.	.
COc1ccc(Cn2nnnc2C(c2ccccc2)N2CCN(C3CCCC3)CC2)cc1 (stereo unspecified)	-7.9%	1.7%	-6.0%	7.08µM*!	-26.8%	-14.2%
C=CC[C@@H](CC(=O)N(CCO)Cc1ccccc1)C(=O)NC[C@H](OC(=O)[C@@H](CC=C)Cc1ccc(F)cc1)c1ccccc1	-37.9%	.	.	.	14.1µM*	?
CCC(C)NC(=O)Cn1c(=O)ccc2cc(S(=O)(=O)N3CCCC3)ccc21 (stereo unspecified)	0.0%	-0.7%	-5.3%[46.1 µM]	.	-8.6%	0.6%
COCCN1CCN(c2cc(-c3ccccc3)nc3cc(-c4cccc(F)c4)nn23)CC1	?	-1.5%	?	?	14.1µM*	?
CCOC(=O)c1ccc(NC(=O)CCS(=O)(=O)c2ccc(Br)s2)cc1	-5.2%	11.2µM*	2.0%	17.5%	-23.8%	-7.1%
CCc1ccc(NC(=O)C(=O)NCC(c2cccnc2)N2CCN(Cc3ccccc3)CC2)cc1 (stereo unspecified)	i	-3.8%	0.7%[46.1 µM]	.	?	-29.6%
CCCCOC(=O)NS(=O)(=O)c1sc(CC(C)C)cc1-c1ccc(Cn2c(CC)nc3c(C)cc(C)nc32)cc1	.	6.8%	9.2µM*	10µM*	.	.
COC1(C#C[C@@H]2C=C[C@H](OC(C)=O)[C@@H](COC(C)=O)O2)CCCCC1	.	.	?	-17.9%[14.2 µM]	.	.
Cn1c(=O)c2c(-c3ccccc3)n3c(c2n(C)c1=O)C(c1ccc([N+](=O)[O-])cc1)Nc1ccccc1-3 (stereo unspecified)	-20.9%	-9.3%	-23.5%[46.1 µM]	?	-29.3%	-12.3%
Cc1ccc(NC(=O)c2cc(S(=O)(=O)N3CCCCC3)c[nH]2)cc1N(C)C	-12.0%	1.1%	15.5%[46.1 µM]	.	-0.9%	-11.5%
COc1cc(OC)cc(C(=O)NC(=S)NNC(=O)[C@H]2C[C@@H]2c2ccccc2)c1	-18.8%	?	3.16µM*	-16.3%[46.1 µM]	-14.5%	-6.4%
COc1ccc(C(CNC(=O)COc2ccccc2C)N2CCCCC2)cc1 (stereo unspecified)	.	-14.2%	.	.	-18.4%	.
COc1ccc(CNC(=O)COC(=O)/C=C/c2ccco2)cc1	.	35.5µM*	0.7%	-1.1%	19.4%	.
O=C(NCCSCc1ccco1)c1ccc(=O)[nH]c1	-6.1%	35.5µM*	15.3%[46.1 µM]	-0.5%[46.1 µM]	10.7%	-3.4%
O=S(=O)(/N=C(/Sc1ccccc1)c1ccccc1)c1ccccc1	i	1.78µM*	2.9%	18.4%	?	-5.7%
COc1ccccc1N1C(=O)C2CCC(c3ccccc3)CC2C1=O (stereo unspecified)	-2.3%	-2.5%	?	5.8%	22.4µM*	-14.4%
CN(C)CCCNc1cc(-c2ccccc2)nc2cc(-c3cccc(F)c3)nn12	.	100µM*	.	.	-20.0%	.
Cc1nc2ccccc2c2oc(C(=O)NCCN3CCCCC3C)cc12 (stereo unspecified)	19.9%	0.9%	5.6%	20.6µM*	-20.7%	-3.3%
CCOc1ccccc1CNC(=O)Cc1ccc(NC(=O)N2CCCCc3ccccc32)cc1	i	6.4%	4.47µM*	.	-16.5%	-12.1%
C[C@@H]1CN=C(Nc2ccc(N(C)C)cc2)S1	.	.	.	7.8%	.	.
O=C(CCc1nc2ccccc2c(=O)[nH]1)N1CCN(S(=O)(=O)c2ccccc2Br)CC1	?	-1.1%	-25.7%[46.1 µM]	-27.0%	-23.5%	10µM*
COc1cc(NC(=O)c2cnc(N)s2)cc(C(=O)Nc2cccc(C(F)(F)F)c2)c1	?	10.1%	.	.	-1.7%	?
Cc1nc(Nc2nc(CSc3ccc(Cl)cc3)cc(=O)[nH]2)nc2ccccc12	-12.6%	8.6%	12.6%	6.5%	-15.3%	-4.2%
O=C(NCCOc1ccc(F)cc1)c1ccccc1SCc1ccccc1	i	-4.2%	?	11.2µM*	-20.0%	1.2%
SMILES	VACV mCherry inh	Sm TGR block	LASV entry inh	Marburg entry inh	FMDV inh	VACV Venus inh
CC(=O)Nc1sc(N/N=C\c2ccccc2)nc1-c1cccs1	-15.3%	-30.3%	20.2%	10.7%	40.6%	2.7%
CC(C)CCCC(C)C1CCC2C3CC=C4CC(O)CC[C@@]4(C)C3CC[C@@]12C (stereo partly specified)	i	.	.	.	-6.8%	0.0%
COc1ccc(NC(=O)c2ccccc2-c2ccc(C(F)(F)F)cc2)cc1S(=O)(=O)N1CCOCC1	?	-9.2%	?	-38.3%	41.1%	?
CC(C)N(C(=S)Nc1cccc(S(=O)(=O)N(C)C)c1)c1ccccc1	.	11.2µM*	.	-2.9%	-19.0%	.
COc1cccc(-n2nc3c(=S)[nH]nc(C)c3c2C)c1	-12.5%	-23.0%	-2.0%	5.5%	17.6%	-6.0%
C=C=CCCN1C(=O)NC(c2ccccc2)C(C(=O)OC)=C1C (stereo unspecified)	.	.	.	-18.5%[14.2 µM]	.	.
CN(C)C=Nc1ncc2c3ccccc3n(Cc3ccccc3)c2c1C#N	.	1.2%	-1.7%	3.1%	-14.0%	5.4%
CCOC(=O)c1[nH]c(C)c(CCC(=O)Nc2cc(Cl)c(OC)cc2OC)c1C	-13.6%	-28.6%	6.7%[46.1 µM]	.	-2.5%	-13.4%
Cc1ccc(C(C)C)c(OCCCN(C)Cc2ccccc2)c1	-21.0%	-14.0%	?	8.2µM*	-7.0%	-13.4%
O=C(COc1cccc2ccccc12)N/N=C/c1ccco1	-19.6%	-8.4%	8.2%[46.1 µM]	22.1%[46.1 µM]	-7.5%	-6.5%
Cc1cc(C)cc(-n2c(SCC(=O)Nc3ccccc3)nc3c(oc4ccccc43)c2=O)c1	-6.8%	1.5%	.	?	0.0%	-10.2%
CCOC(=O)c1ccc(-n2c(CN3CCN(CC)CC3)nc3ccc([N+](=O)[O-])cc3c2=O)cc1	.	-35.6%	.	.	-3.4%	.
Oc1cc(-n2cccn2)c(O)cc1-n1cccn1	i	3.55µM*	.	.	52.8%	-2.9%
Cc1oc(-c2ccc(Cl)cc2)nc1CN1CCCC(C(=O)NCCCN2CCOCC2)C1 (stereo unspecified)	?	79.4µM*	?	?	0.0%	-21.9%
CCCCn1c(SCC(=O)c2ccc(O)c(O)c2)nc2ccsc2c1=O	22.4µM*	4.9%	-7.5%	-7.9%	-7.7%	?
O=C(/C=C/c1ccccc1)NC(NC(=S)Nc1ccc(Cl)cc1Cl)C(Cl)(Cl)Cl (stereo unspecified)	-7.4%	?	?	?	-25.3%	?
N#C/C(=C/c1ccc(Br)o1)C(N)=S	.	3.55µM*	.	.	.	.
C=C1CCC[C@]2(C)C[C@H]3OC(=O)C(CN4CCOCC4)[C@H]3C[C@@H]12 (stereo partly specified)	.	0.9%	.	.	-15.9%	.
CCCn1c(SCC(=O)Nc2ccccc2OC)nnc1-c1ccco1	-20.6%	3.6%	?	?	14.7%	-27.3%
CCCC1=C(C(=O)OCC)C(c2ccc(OC)c(CSc3ccccn3)c2)C(C#N)=C(N)O1 (stereo unspecified)	-6.3%	31.6µM*	-9.3%	11.8%	-19.2%	-16.0%

Assay outcomes from PubChem BioAssay.
